Molecules are shown by their SMILES. The whole screen tested about 48,000 compounds, of which about 13,000 (27%) showed an effect of 50% or more. The list shows a part of the results.

In the assay the test system is Wolbachia pipientis. The experiment in a line: Anti-Wolbachia Cell-Based Screen. More on the design: scale not given: in the data most compounds retested in dose-response had high values. The note with it: 5 µM. It counts as functional.
As to `COC(=O)c1cccc(C(=O)N2CCN(c3ccccc3F)CC2)n1`, the “Percent Effect” value was 5.907%. As for `NC(=O)c1cccc(CCNCc2cccs2)c1`, the figure is 0.5417%.

For the compound `CC(C)=CCC/C(C)=C/CC(C)(C)CNCc1ccco1`, the “Percent Effect” value is reported as -15.73%.

Consider `COCc1cc(N(C)Cc2cc(C(C)(C)C)n[nH]2)ncn1`, for which the “Percent Effect” value was -4.66%.

Turning to `CCCC(=O)N(C)c1cccc2ncccc12`, the “Percent Effect” value is reported as -4.906%. Then `CC(C)c1nnc2n1CCN(C(=O)c1ccc(-n3cnnc3)cc1)C2`, with -1.108%. Regarding `Cc1ccc(C(CNCc2cnn(C(C)C)c2)N2CCOCC2)s1` (centres undefined), the “Percent Effect” value was found to be 14.4%. On to `CN(C(=O)C(c1c(F)cccc1Cl)N(C)C)c1nccs1` (centres undefined), for which the “Percent Effect” value is recorded as 2.736%.

For the compound `CN(C)Cc1nnc(C2CCCN(c3nccc4ccccc34)C2)n1C` (centres undefined), the “Percent Effect” value turned out to be 5.407%.

For the compound `COCC(=O)N1CCOC(c2cccc(-c3cncnc3)n2)C1` (centres undefined), the “Percent Effect” value turned out to be 151.1%. As for `O=C(O)c1ccnc(SCc2ccccc2)c1`, the figure is 93.4%. Then `Cc1ccc(NC(=O)c2n[nH]c(-n3cnnc3)n2)cc1C`, with 9.368%; and `CN(C)S(=O)(=O)N1CCC(Cn2cccn2)CC1`, with 2.027%. Then `CC(C)c1noc(CC[C@@H]2CCCN3CCCC[C@H]23)n1`, with 17.3%. Regarding `COc1ccccc1-c1ncc(CN2CCCC[C@H](N(C)C)C2)s1`, the “Percent Effect” value was -5.387%.

Consider `CS(=O)(=O)CCC(=O)NC1CC(c2cccc(Cl)c2)C1` (centres undefined), for which the “Percent Effect” value is reported as -6.793%. As for `CCN(CCC(F)(F)F)C(=O)Nc1cccc(N2CCOCC2)c1`, the figure is -10.51%; as for `CC(C)c1nnc(NCc2cc3n(n2)CCN(C2CCCCC2)C3)s1`, 8.692%. As for `O=C(O)C(F)(F)F.O=C([C@H]1C[C@H]2OCC[C@H]2N(Cc2ccco2)C1)N1CCCO1`, the figure is 11.53%. As for `CNS(=O)(=O)c1ccc(CN(C)Cc2nc3ccc(F)cc3[nH]2)cc1`, the figure is 112.9%. With `Cc1csc(CNC(=O)NC2CCN(c3ncccn3)CC2)n1`, the “Percent Effect” value was 3.023%.

Regarding `N#Cc1ccc(OC2CCN(C(=O)Cc3cccs3)CC2)nc1`, the “Percent Effect” value is listed as 12.26%. As for `O=C(NC[C@H]1CC[C@H](c2nnc(-c3cccnc3)o2)CC1)C1CC1`, the figure is 169.2%; as for `O=C(O)C(c1ccc2c(c1)OCCO2)N1CCCC1` (centres undefined), 10.75%. In the case of `Cc1cccc(CN2C[C@@H]3CCCO[C@@H]3[C@H](Nc3ccccn3)C2)n1`, the “Percent Effect” value was determined as 113.7%. As for `COc1ccccc1CN1C[C@@H]2CN(C(C)=O)CCO[C@@H]2C1.O=C(O)C(F)(F)F`, the figure is 111.4%; as for `C=Cc1ccc(C(=O)N2CCCC(Nc3ccc(F)c(F)c3)C2)cc1` (centres undefined), -24.37%. Then `CCOC(=O)c1n[nH]cc1CN1CCCC(N(C)Cc2ccccc2)C1` (centres undefined), with -2.39%; and `CN(CC(=O)Nc1nc2c(s1)CCC2)C(=O)c1cccs1`, with 12.75%. Then `COC(=O)c1ccc(/C=C/c2ncc(C(=O)O)s2)cc1`, with 5.854%.

Turning to `COc1ccsc1C(=O)Nc1cc(CN2CCOCC2)ccc1C`, the “Percent Effect” value was -3.737%. As for `COc1ccc(CN2CCSCC2)c(OC)c1`, the “Percent Effect” value was determined as -5.529%.

For the compound `O=C(NCCCn1cccn1)C1CCC(=O)N(CC2CCCCC2)C1` (centres undefined), the “Percent Effect” value is -8.272%.

In the case of `COCCCC1(CO)CCCN(C(=O)c2cnc3c(c2)CCCC3)C1` (centres undefined), the “Percent Effect” value is recorded as -5.76%. As for `CC1CCN(C(=O)c2ccn(COc3ccc(F)cc3)n2)CC1`, the figure is 3.69%; as for `CO[C@H]1CN(Cc2nc3ccccc3n2C)CC[C@@]12CCCO2`, 137.2%; as for `CCNC(=O)N(C)C1CCCc2nc(C)sc21` (centres undefined), 9.089%.

For the compound `Cc1nc(CN2CCC23CCN(Cc2ccco2)CC3)cs1`, the “Percent Effect” value is 101.3%. As for `CC(C)NC(=O)CSc1nc2c(cnn2CCO)c(=O)[nH]1`, the figure is 147.9%. As for `CCc1n[nH]c(C2CN(C(=O)c3ccsc3)CCO2)n1` (centres undefined), the figure is -7.314%; as for `CC(C)n1[nH]c(=O)c2c1NC(=O)CSC2C1CCCCC1` (centres undefined), -15.8%; as for `Cc1cnn(C2CN(Cc3nnc(Cc4ccccc4)o3)C2)c1`, -8.725%. Then `Cc1ncsc1CN1C[C@@H](O)[C@](O)(CNC(=O)c2ccccn2)C1`, with 100.8%.

Regarding `CC(NCC1CCS(=O)(=O)CC1)c1cccc(OC(F)F)c1` (centres undefined), the “Percent Effect” value was 6.07%. Turning to `O=C1COc2ccc(S(=O)(=O)NCC3CCCO3)c3c2N1CCC3` (centres undefined), the “Percent Effect” value is -4.147%. Then `CCn1cc(NC(=O)NCCc2ccc3c(c2)OCCO3)cn1`, with 126.5%. As for `Cc1csc(C(Cc2ccsc2)NC(=O)CN(C)Cc2ccccn2)n1.Cl` (centres undefined), the figure is 143%. For the compound `O=C(Nc1ccccc1OCCc1ccccn1)N1CCOCC(O)C1` (centres undefined), the “Percent Effect” value is reported as 83.92%.

Consider `COc1ccc(CN2Cc3cnn(C)c3C(COCC3CC3)C2)cc1` (centres undefined), for which the “Percent Effect” value is listed as 13.17%.

Take `Cc1nn(CC(=O)n2cccn2)c(C)c1I`: the “Percent Effect” value is on record as 112.6%. As for `C[C@H](O)CNc1cc(-c2cn[nH]c2)ncn1`, the figure is 139.4%; as for `COc1ccc(S(=O)(=O)NC(=O)c2cscn2)cc1C`, -8.824%; as for `O=C(NCCC1CCCCO1)c1cc(COc2cncc(Cl)c2)on1` (centres undefined), -5.256%. Then `Cc1cc(C(=O)N2CCCC3(COCCN(CCN(C)C)C3)C2)no1.O=C(O)C(F)(F)F.O=C(O)C(F)(F)F` (centres undefined), with -4.031%; and `COc1ccc(OCC(=O)NS(=O)(=O)c2cc(F)ccc2F)cc1`, with 18.57%. Then `CSCc1noc(C2CCC(=O)N(CCc3ccccc3)C2)n1` (centres undefined), with -4.988%.

With `Cc1oc(C(=O)O)cc1S(=O)(=O)Nc1ccc(Cl)c(Cl)c1`, the “Percent Effect” value was -3.012%. Take `Cc1nc(N2CCCC2)nc2c1CN(C(=O)NC(C)C)CC2`: the “Percent Effect” value is 102.9%. As for `COc1ccccc1C(C)N1CCN(S(C)(=O)=O)CC1` (centres undefined), the “Percent Effect” value was -21.28%. `CC(C)NC(=O)Nc1ccc(CNCc2ccc(OC(F)F)cc2)cc1`: the “Percent Effect” value worked out at 126.1%. Then `CCn1cc(C(=O)Nc2ccc(C)cc2C(=O)OC)cn1`, with -8.405%; and `CC1CCN(C(=O)[C@H]2CC[C@@H]3[C@@H](CCN3Cc3nccs3)O2)CC1.O=C(O)C(F)(F)F`, with 83.2%; and `OC1CCN(C2CCN(Cc3cnc(-c4cccs4)nc3)CC2)CC1`, with 3.199%. As for `O=C(Nc1cccc2c1CCCC2)C1CCCN1c1nccs1` (centres undefined), the figure is 15.72%; as for `N#Cc1ccc(SCCOCCO)c(Cl)c1`, -25.21%. On to `O=C(O)C(F)(F)F.O=S(=O)(c1cccs1)N1Cc2nc(CN3CCCC3)oc2C1`, for which the “Percent Effect” value was found to be 87.16%. Then `CCc1sc(-c2nnc(CNC(C)Cn3cc(C)cn3)o2)cc1C` (centres undefined), with -3.595%; and `O=C(NC1CC1)N1CCC2(CC1)C(=O)NCCN2Cc1ccccc1.O=C(O)C(F)(F)F`, with -18.73%. On to `COc1cccc(CN(C)C(C)c2nccs2)c1OCCn1ccnc1` (centres undefined), for which the “Percent Effect” value is -3.505%. As for `O=C(N[C@@H]1CN(c2ncccn2)C[C@@H]2CCCO[C@@H]21)c1ccnnc1.O=C(O)C(F)(F)F`, the figure is -7.292%.

In the case of `CC(C)c1nn(C)c(N(C)C)c1CNCCC(=O)NC1CCCCC1`, the “Percent Effect” value is listed as 102.1%. `O=C(NC1CC1)N1CCC2(CC1)CC(N1CCOCC1)c1ccccc12.O=C(O)C(F)(F)F` (centres undefined): the “Percent Effect” value is recorded as 2.797%.

`O=C(CCN1CCN(c2ccc3nncn3n2)CC1)N1CCCCC1`: the “Percent Effect” value turned out to be 90.26%. As for `O=C(O)c1cc(-c2ccc3c(c2)OCO3)cc(S(=O)(=O)NC2CC2)c1`, the figure is 1.562%; as for `CCCC(C)(C)NC(=O)c1cnc(C)s1`, -0.6309%; as for `Cc1noc(C)c1-c1cncc(C2CCCN2Cc2ccncc2)n1` (centres undefined), -4.931%. As for `COCCN(C)CCN1CC2(CCN(C(=O)C3CCOC3)CC2)OC1=O` (centres undefined), the figure is -2.366%; as for `CC(=O)N1CCS(=O)(=O)[C@@H]2CCN(S(=O)(=O)CC(C)C)CC[C@@H]21`, 8.105%. As for `Cc1nn(C(C)C)c(C)c1S(=O)(=O)Nc1ccc(C(=O)O)cc1`, the figure is -3.585%; as for `Cc1nn(C)c(N2CCOCC2)c1CNC1CCOc2ccccc21` (centres undefined), -6.51%. With `CC(NC(N)=O)C(=O)N(C)CCCc1cc(-c2ccccc2)no1` (centres undefined), the “Percent Effect” value is -0.2623%.

For the compound `Cc1noc(C)c1S(=O)(=O)NCC(C)(O)c1ccc2c(c1)OCO2` (centres undefined), the “Percent Effect” value is 22.76%.

In the case of `CC(C)COCCCNC(=O)NC(C)c1ccc(-n2cncn2)cc1` (centres undefined), the “Percent Effect” value worked out at -8.242%. Then `Cc1cc(CN(C)C(=O)NC2CCCC2)no1`, with -3.677%; and `CCc1ccc(CN2C[C@@H]3OCCN(c4ccnc(N(C)C)n4)[C@@H]3C2)o1.O=C(O)C(F)(F)F`, with 11.89%. Then `Cc1ccc(OCCC(=O)NC2CC(=O)N(C)C2)cc1C` (centres undefined), with -10.49%. Then `O=C(CCCn1cncn1)N1CCCCC1c1nccs1` (centres undefined), with -0.08053%. Turning to `Cc1cncc(C2CCN(Cc3ccsc3)CC2)n1`, the “Percent Effect” value is 117.4%.

For `Clc1ccccc1-c1nc(CNC2CCc3ncnn3C2)co1` (centres undefined), the “Percent Effect” value turned out to be 83.87%. Take `CC(C)n1cc(CN2CCCN(C(=O)C(C)n3cccn3)CC2)cn1` (centres undefined): the “Percent Effect” value came out at 97.33%. As for `CC(C)CCOCCNC(=O)Nc1ccc(F)c(C(N)=O)c1`, the figure is 86.61%; as for `COc1ccc(C(C(=O)O)N(C)Cc2ccon2)cc1Cl` (centres undefined), 4.9%; as for `O=C(c1ccco1)N1CCCC(c2cc(C(F)(F)F)n3ncnc3n2)C1` (centres undefined), 95.67%. `Cc1noc(C)c1CCCNC(=O)C1CCN(C(C)C)CC1`: the “Percent Effect” value is reported as 1.059%. For the compound `CCCC(=O)N1CCCC(c2cc3cccnc3c(O)n2)C1` (centres undefined), the “Percent Effect” value is listed as 167%. With `Cn1cncc1CN1CCC2(CC1)COCCN(S(C)(=O)=O)C2.O=C(O)C(F)(F)F`, the “Percent Effect” value is 124.1%.

As for `COc1ccc(Br)cc1CC(=O)N1CCCC1`, the “Percent Effect” value is listed as 26.87%. As for `CCNC(=O)C1CCN(c2nc(-c3ccco3)nc3c2CCNCC3)C1` (centres undefined), the figure is 5.847%. Then `CN(Cc1csc(-c2ccccc2)n1)C(=O)CCn1ccccc1=O`, with -32.35%.

These data come from ChEMBL document CHEMBL3988442, “University of Dundee, Small-Polar-MMV Screening Library” (2021).
